Screens deposited in PubChem by National Center for Advancing Translational Sciences (NCATS).
VACV mCherry inh – inhibitors of vaccinia virus infection (mCherry reporter signal). Potency, µM (highest dose often 36.5 µM), hits mostly inhibitors. 310,000 compounds, 0.63% hits. Vaccinia virus mCherry reporter infection, fluorescence. AID 720579; calls by dose curve; tested in A549 cells; note: nearly all actives have a fitted effect of over 35% in size
Lassa entry inh – blocks Lassa virus binding to or entry into cells. Lassa virus pseudotype entry inhibition, cell reporter. Potency, µM (doses to about 37.9 µM), usual class: inhibitors. AID 540256. 300,000 compounds, 1.2% hits; calls by dose curve; tested in HEK293 cells; note: nearly all actives have a fitted effect of over 50% in size
HCV inh – inhibitors of hepatitis C virus infection; Huh7.5.1 HCVcc-Cre infection, luciferase reporter, 44 h; AID 651820; 340,000 compounds, 3.4% hits; Potency, µM (series often up to 41.8 µM), most hits filed as inhibitors; active = well fitted inhibition curve with a large enough effect; inconclusive = small, poorly fitted or top-dose-only effect, or another doubt; inactive = no such curve, though single readings can be large or run the other way
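HCVcc-Cre virus at an moi near 0.5 was added right after compound to cells cultured 4 h from seeding (1,000 cells/well). Luciferase activity was determined 44 h later, 15 min after substrate addition at RT.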
HCMV inh – blocks human cytomegalovirus replication; activity change, negative = inhibition, % at 57.5 µM; 410,000 compounds, 4.5% hits; AID 1259415; HFF cells, HCMV-luciferase reporter, 72 h; stronger effect = lower value; in the data active = activity change below about -60%; inconclusive = no clear call, values can overlap the other calls; inactive = above about -39%
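Screen run at 2 compound doses on HFFs infected with reporter HCMV, MOI 1 PFU/cell. Luciferase activity from cell lysates at 72 h post infection gave inhibition relative to buffer-only and Salinomycin wells.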
VACV Venus inh – vaccinia inhibition (Venus reporter). Vaccinia virus Venus reporter expression, fluorescence. Potency, µM (doses to about 36.5 µM), most hits filed as inhibitors. 330,000 compounds, 0.46% hits; calls by dose curve; tested in A549 cells; note: nearly all actives have a fitted effect of over 30% in size
MARV entry inh – blocks Marburg virus binding to or entry into cells. 300,000 compounds, 1.8% hits. Marburg virus pseudotyped entry inhibition, cell reporter. Potency, µM (doses to about 37.8 µM), usual class: inhibitors; calls by dose curve; tested in HEK293 cells
Numbers stand for hits; ! = a repeat was not active; [ ] = another dose, or the depositor's remark. This is a sample that favours compounds with a hit; in the whole collection about 7.8% have one here.

What do the screens show for `Cc1[nH]c2ccc3ccccc3c2c(=O)c1C/C=C/Cl`?
VACV mCherry inh: inconclusive; Lassa entry inh: inactive; HCV inh: inconclusive; HCMV inh: -89; VACV Venus inh: inactive; MARV entry inh: inactive

What do the screens show for `COc1ccc(-c2cc(-c3ccccc3)c(C#N)c(S(C)=O)n2)cc1` (centres undefined)?
Lassa entry inh: inconclusive; HCV inh: 22.4µM; HCMV inh: -98.9; MARV entry inh: inconclusive

Results for COc1ccc(CC(=O)NNC(=S)Nc2ccccc2)cc1Cl ?
VACV mCherry inh: inactive; Lassa entry inh: inactive; HCV inh: inactive; HCMV inh: -70; VACV Venus inh: inactive; MARV entry inh: inactive

Results for CC1O[C@@H](OC2CC(O)[C@@]3(CO)C4C(O)C[C@@]5(C)C(C6=CC(=O)OC6)CC[C@]5(O)C4CC[C@]3(O)C2)C(O)C(O)C1O (some centres undefined) ?
VACV mCherry inh: 0.32µM; VACV Venus inh: 0.28µM

Results for Cc1ccc(NC(=S)Nc2ccc3cn[nH]c3c2)cc1C ?
HCV inh: inactive; HCMV inh: inactive

What do the screens show for `Cc1ccc(CCNC(=O)C2CCCN(S(=O)(=O)c3ccc4c(c3)oc(=O)n4C)C2)cc1` (centres undefined)?
VACV mCherry inh: inactive; Lassa entry inh: inactive; HCMV inh: inactive; VACV Venus inh: inactive; MARV entry inh: inactive

Results for O=C(c1ccc(-c2ccccc2)c(F)c1)C1CCCN(CCO)C1 (centres undefined) ?
VACV mCherry inh: inactive; Lassa entry inh: inactive; HCV inh: 11µM; HCMV inh: inactive; VACV Venus inh: inactive; MARV entry inh: inconclusive

What do the screens show for `COc1ccccc1N1CCN(C(=O)c2sc3nc(-c4ccccc4)cn3c2C)CC1`?
VACV mCherry inh: inconclusive; Lassa entry inh: inactive; HCV inh: 11µM!; HCMV inh: inactive; VACV Venus inh: inconclusive; MARV entry inh: inconclusive

What do the screens show for `CO[C@H]1[C@H](NC(=O)c2ccsc2)c2ccccc2C12CCN(Cc1ccc3c(c1)OCO3)CC2`?
VACV mCherry inh: inactive; VACV Venus inh: inactive

How did COc1cccc(S(=O)(=O)Nc2ccc(C(=O)Nc3ccncc3)cc2)c1 do in these assays?
VACV mCherry inh: inactive; Lassa entry inh: inconclusive; HCV inh: inactive; HCMV inh: inactive; VACV Venus inh: inactive; MARV entry inh: inconclusive

Results for C[C@@H]1COC(=O)[C@H](NC(=O)OCC2c3ccccc3-c3ccccc32)C/C=C\C[C@@H](CC(=O)N(CCO)Cc2ccccc2)C(=O)N1 ?
VACV mCherry inh: inactive; HCV inh: inactive; VACV Venus inh: inactive

Results for CC(C)(C)C1CCc2onc(C(=O)Nc3sc4c(c3C(N)=O)CCCC4)c2C1 (centres undefined) ?
VACV mCherry inh: inactive; Lassa entry inh: inactive; HCMV inh: inactive; VACV Venus inh: inactive; MARV entry inh: inactive

How did COc1ccccc1CC(=O)N1CCN(c2cccc(C(F)(F)F)c2)CC1 do in these assays?
VACV mCherry inh: inconclusive; Lassa entry inh: inconclusive; HCV inh: inconclusive; HCMV inh: -70; VACV Venus inh: inactive; MARV entry inh: inconclusive

Results for COC(=O)c1ccc(C(NC(=O)OCc2ccccc2)/C(F)=C/[C@@H](C)C(=O)NCc2ccc(-c3ccccc3)cc2)cc1 (some centres undefined) ?
VACV mCherry inh: inactive; Lassa entry inh: inactive; HCV inh: inactive[8.37 µM]; VACV Venus inh: inactive; MARV entry inh: inactive

How did COc1ccc(Br)cc1CN(C)CC(=O)Nc1cccc(S(=O)(=O)N2CCCC2)c1 do in these assays?
VACV mCherry inh: inconclusive; Lassa entry inh: inconclusive; HCV inh: 8.9µM; HCMV inh: inconclusive; VACV Venus inh: inactive; MARV entry inh: inconclusive

How did COc1cc(CNc2nc(C)c(-c3ccn(C4Cc5ccccc5C4)n3)s2)cc2c1OCO2 do in these assays?
VACV mCherry inh: inactive; VACV Venus inh: inactive

How did CC(C)C[C@H](N)c1cn([C@@H](CCCCN)C(=O)N2CCNCC2)nn1 do in these assays?
VACV mCherry inh: 0.5µM; HCV inh: inconclusive; HCMV inh: inactive; VACV Venus inh: 0.79µM

Results for COc1ccc2c(Sc3ccccc3)c(C(=O)NCc3cccc(OC)c3OC)[nH]c2c1 ?
VACV mCherry inh: inactive; Lassa entry inh: inconclusive; HCMV inh: inactive; VACV Venus inh: inactive; MARV entry inh: inconclusive

What do the screens show for `COCCN1CCN(C(=O)c2cnn(-c3nccc(-c4ccco4)n3)c2C(C)C)CC1`?
VACV mCherry inh: inactive; VACV Venus inh: inactive

What do the screens show for `COC(=O)c1c(-c2cccs2)csc1NC(=O)c1cccnc1`?
Lassa entry inh: inactive; HCV inh: 11µM; HCMV inh: inactive; VACV Venus inh: inactive; MARV entry inh: inactive

Results for O=C(Cc1c[nH]c2ccccc12)NNCc1ccc(N(CCCl)CCCl)cc1 ?
VACV mCherry inh: inactive; Lassa entry inh: 3.5µM; HCV inh: inconclusive; HCMV inh: inconclusive; VACV Venus inh: inactive; MARV entry inh: 1.6µM

What do the screens show for `Cc1cccn2c(=O)c(C=NCc3ccco3)c(Nc3ccc(SC(F)F)cc3)nc12`?
Lassa entry inh: 9.2µM; HCV inh: inconclusive; HCMV inh: inactive; MARV entry inh: inconclusive

Results for COc1ccc(OCc2nc(N)nc(Nc3ccccc3OC)n2)cc1 ?
VACV mCherry inh: inactive; Lassa entry inh: inconclusive; HCV inh: 14µM; HCMV inh: inconclusive; VACV Venus inh: inactive; MARV entry inh: inconclusive

How did COc1ccccc1NC(=O)CC(c1ccc(OC(C)C)cc1)c1ccccc1OC (centres undefined) do in these assays?
VACV mCherry inh: inactive; Lassa entry inh: inactive; HCV inh: 11µM; HCMV inh: inconclusive; VACV Venus inh: inactive; MARV entry inh: inconclusive

How did CCC(Oc1ccc(F)cc1)C(=O)Nc1nc2c(s1)CCCC2 (centres undefined) do in these assays?
VACV mCherry inh: inactive; Lassa entry inh: inactive; HCMV inh: inactive; VACV Venus inh: inactive; MARV entry inh: inactive

What do the screens show for `COc1ccc(OCC(=O)Nc2ccc(C)cc2)cc1`?
Lassa entry inh: inactive; HCV inh: inactive; HCMV inh: -96.6; MARV entry inh: inactive

How did Cc1sc2ncnc(N3CCC(C(=O)N(C)CC(=O)Nc4ccc(Cl)c(C(F)(F)F)c4)CC3)c2c1C do in these assays?
VACV mCherry inh: 10µM; Lassa entry inh: 7.1µM; HCV inh: 8.9µM; HCMV inh: inconclusive; VACV Venus inh: inconclusive; MARV entry inh: inconclusive

Results for CC1=C(C(=O)Nc2ccccc2)C(c2ccccc2)n2nc(-c3ccco3)nc2N1 (centres undefined) ?
VACV mCherry inh: inactive; Lassa entry inh: inactive; HCMV inh: inactive; VACV Venus inh: inactive; MARV entry inh: inactive

How did COc1ccc(-c2cccc3c2C2CC3CCN2C(=O)OCc2ccccc2)cc1 (centres undefined) do in these assays?
VACV mCherry inh: inactive; HCV inh: 7.9µM; HCMV inh: inactive; VACV Venus inh: inactive

Results for Cn1c(=O)c2c(nc(Oc3ccccc3Cl)n2C)n(C)c1=O ?
VACV mCherry inh: inactive; Lassa entry inh: inactive; HCV inh: inactive; HCMV inh: -79; VACV Venus inh: inactive; MARV entry inh: inactive

Results for CC(=O)OCC12CC(OC(=O)CC(C)C)C(C)=CC1OC1C(O)C(OC(C)=O)C2(C)C12CO2 (centres undefined) ?
Lassa entry inh: inconclusive; HCMV inh: -97; MARV entry inh: inconclusive
